From PubChem BioAssay (EPA / NIEHS)
Results filed as inconclusive are left out. Activity calls are given as the source filed them. The calls were made as follows: active = hit-call score of the fitted dose curve at least 0.9, where 1 is the maximum; inconclusive = response in the unintended direction; inactive = score below 0.9.

The molecules below were run against Estrogen-related receptor gamma (Homo sapiens) (UniProt P62508) (assay: ATG_ERRg_TRANS: Attagene TRANS-FACTORIAL HepG2 Assay for human Estrogen-Related Receptor gamma (ERRg) (AID 2282977;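 also: hits increase reporter signal over DMSO so potencies reflect activators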)). Settings: HepG2 Attagene TRANS reporter, ERRg transactivation.
Chain of Estrogen-related receptor gamma (Homo sapiens) (P62508 whole entry, looked up): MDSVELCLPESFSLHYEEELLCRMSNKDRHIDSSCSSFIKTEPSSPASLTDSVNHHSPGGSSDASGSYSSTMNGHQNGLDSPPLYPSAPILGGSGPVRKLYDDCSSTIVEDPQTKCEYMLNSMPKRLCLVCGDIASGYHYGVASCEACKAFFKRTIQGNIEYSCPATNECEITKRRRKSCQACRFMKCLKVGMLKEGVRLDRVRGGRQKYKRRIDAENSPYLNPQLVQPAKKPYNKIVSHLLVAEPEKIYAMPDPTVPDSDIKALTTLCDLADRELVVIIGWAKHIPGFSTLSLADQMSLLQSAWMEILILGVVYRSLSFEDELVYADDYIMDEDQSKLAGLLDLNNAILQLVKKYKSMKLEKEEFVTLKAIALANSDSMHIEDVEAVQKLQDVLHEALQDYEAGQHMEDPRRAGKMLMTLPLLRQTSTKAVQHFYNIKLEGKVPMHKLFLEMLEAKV
Method: ATG_TRANS is a cell-based, multiplexed-readout assay that uses HepG2, a human liver cell line, with measurements taken at 24 hours after chemical dosing in a 24-well plate.ATG_ERRg_TRANS is one of 30 assay component(s) measured or calculated from the ATG_TRANS assay. It is designed to make measurements of mRNA induction, a form of inducible reporter, as detected with fluorescence intensity signals by Reverse transcription polymerase chain reaction (RT-PCR) and Capillary electrophoresis technology.Data from the assay component ATG_ERRg_TRANS was analyzed into 1 assay endpoint. This assay endpoint, ATG_ERRg_TRANS, was analyzed in the positive analysis fitting direction relative to DMSO as the negative control and baseline of activity. Using a type of inducible reporter, measures of mRNA for gain-of-signal activity can be used to understand the reporter gene at the transcription factor-level as they relate to the gene ESRRG. Furthermore, this assay endpoint can be referred to as a primary readout, because this assay has produced multiple assay endpoints where this one serves a reporter gene function. To generalize the intended target to other relatable targets, this assay endpoint is annotated to the nuclear receptor intended target family, where the subfamily is steroidal.
Human liver HepG2 cells are transiently transfected with multiple reporter transcription units (MRTUs) in 6-well plates using FuGene 6 reagent (Roche; 3 ml FuGene/1 mg DNA). The MRTU constructs are regulated by a cis-regulating element (promoter). […] A major difference between the CIS and TRANS system is that in CIS activities of endogenous TFs are measured, whereas the TRANS assay evaluates changes in activities of exogenous, chimeric NR-Gal4 proteins. […] At the end of 24 hour incubation, total RNA was isolated using TriZol reagent (Invitrogen). The isolated RNA is then reverse-transcribed using oligo(dT) primer and Mo-MLV reverse transcriptase (Invitrogen) with DNAse I (Ambion) treatment for 30 min. The one-tenth of the produced cDNA was amplified by PCR using Taq DNA polymerase (Invitrogen) and two reporter sequence-specific primers. The PCR products were fluorescently labeled by primer extension with 6-arboxyfluorescein (6-FAM) 5'-labeled reporter sequence-specific primer (2 min at 95 C, 20 s at 68 C and 10 min at 72 C) and these products were digested with 5U of HpaI (New England Biolabs) for 2h at 37 C. The fragments were purified using Qiaquick PCR columns (Qiagen), analyzed on an ABI 3130xL genetic analyzer (Applied Biosystems) with peak positions identified by using a set of X-rhodamine (ROX)-labeled MapMarker1000 molecular weight standards (BioVentures). The raw capillary electrophoresis data was processed using Attagraph software (Attagene).

SMILES | outcome
c1cc2cccc3c4cccc5cccc(c(c1)c23)c54 | inactive
O=C(Nc1cccc([N+](=O)[O-])c1)c1cc2ccccc2cc1O | inactive
COc1ccccc1NC(=O)c1cc2ccccc2cc1O | inactive
C[N+](C)(CCCNS(=O)(=O)CCC(F)(F)C(F)(F)C(F)(F)C(F)(F)C(F)(F)C(F)(F)F)CC(=O)[O-] | inactive
O=CC(F)(F)C(F)(F)C(F)(F)C(F)F | inactive
CC[N+](CC)(CC)Cc1ccccc1 | inactive
CC1=CC(=O)c2ccccc2C1=O | inactive
CCCCCCCCCCCCCCCCCC[N+](C)(C)Cc1ccccc1 | inactive
O=C1OC2(c3ccccc31)c1cc(I)c(O)c(I)c1Oc1c2cc(I)c(O)c1I | inactive
O=C(c1cc(O)c(O)c(O)c1)c1ccc(O)c(O)c1O | inactive
O=C1c2ccccc2C(=O)c2c(O)c(O)cc(O)c21 | inactive
O=C(O)c1cccc(C(=O)O)n1 | inactive
CC1CCC(C(=O)O)CC1 (stereo not given) | inactive
CC(C)(O)C(=O)c1ccccc1 | inactive
O=C(NO)c1ccccc1 | inactive
C=CC(=O)OCCC(F)(F)C(F)(F)C(F)(F)C(F)(F)C(F)(F)C(F)(F)F | inactive
C=CC(=C)CC/C=C(\C)CCC=C(C)C | inactive
CCCCCCC(C)(C)C(=O)O | inactive
Cc1cncc(C)c1 | inactive
O=S(=O)(O)C(F)(F)C(F)(F)C(F)(F)C(F)(F)C(F)(F)C(F)(F)C(F)(F)C(F)(F)C(F)(F)C(F)(F)F | inactive

SMILES | outcome
Brc1cc(Br)c(Oc2c(Br)cc(Br)c(Br)c2Br)cc1Br | inactive
O=S(=O)(O)c1ccccc1 | inactive
O=C(O)C(F)(F)OC(F)(F)C(F)(F)OC(F)(F)C(F)(F)OC(F)(F)C(F)(F)C(F)(F)C(F)(F)F | inactive
CCCCC(CC)C(=O)OCCOCCOCCOCCOC(=O)C(CC)CCCC (stereo not given) | inactive
CCCCc1ccc2ccccc2c1S(=O)(=O)O | inactive
C=CCOCC(CO)(CO)CO | inactive
c1cnc2c(c1)ccc1cccnc12 | inactive
CCO[Si](C)(C)OCC | inactive
FC1(F)C=CC(F)(F)C1(F)F | inactive
CCc1cccc(CC)c1N(COC)C(=O)CS(=O)(=O)O | inactive
O=C1c2ccc(O)c(O)c2C(=O)c2c(O)ccc(O)c21 | inactive
CN(CCO)S(=O)(=O)C(F)(F)C(F)(F)C(F)(F)C(F)(F)C(F)(F)C(F)(F)C(F)(F)C(F)(F)F | inactive
CCOC=O | inactive
O=C1C=CC(=O)N1c1cccc(N2C(=O)C=CC2=O)c1 | inactive
FC(F)=C(F)C(F)(F)C(F)(F)C(F)(F)C(F)F | inactive
FC(OC(F)(F)C(F)(F)C(F)(F)F)C(F)(F)F (stereo not given) | inactive
Oc1c(Cl)cc(Cl)cc1Sc1cc(Cl)cc(Cl)c1O | inactive
C=CC(F)(F)C(F)(F)C(F)(F)C(F)(F)F | inactive
CCC(C)c1ccccc1O (stereo not given) | inactive
Oc1cccc2c(O)cccc12 | inactive
